Tests used:
Experiment in all cases: PBM binding z-score (relative to random genomic background probes); higher = stronger binding; sequences stand for … in GC…GCGATTGACAGCGTAGAATGAAGG
[1] = system: RARb homodimer (NR concentration 270 nM)
Outline: (§1)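 Regression normalization was applied to scanned fluorescence from custom Agilent 4×180K protein-binding microarrays. Before scanning, arrays were incubated 1 h with ligand-free nuclear receptor dimers, and binding was detected with antibodies against each partner (one per run). Binding z-scores use the random background probes as reference.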

[2] = system: RARg:RXRa (NR concentration 270 nM, RXRa partner concentration 90 nM)
Outline: as §1

[3] = system: RARg homodimer (NR concentration 270 nM)
Outline: as §1

[4] = system: RXRa DBDmut IVT, anti-RXR (DBD mutation: RXRa K156A/R161A, NR concentration 90 nM)
Outline: as §1

[5] = system: RXRa homodimer (NR concentration 180 nM)
Outline: as §1

[6] = system: THRa:RXRa (NR concentration 90 nM, RXRa partner concentration 90 nM)
Outline: as §1

[7] = system: THRa homodimer (NR concentration 90 nM)
Outline: as §1

[8] = system: VDR homodimer (NR concentration 270 nM)
Outline: as §1

Sequence	PBM binding z-score [1]	PBM binding z-score [2]	PBM binding z-score [3]	PBM binding z-score [4]	PBM binding z-score [5]	PBM binding z-score [6]	PBM binding z-score [7]	PBM binding z-score [8]
ACTAGCAGCCCAAGGGTCACTCAAGATTAGTCCG	3.74	3.55	3.23	0.283	3.67	2.45	0.307	0.863
ATATCTAGGTTATCGGGTCATTCAGTTTGCGCAT	3.52	3.54	2.81	1.81	3.51	3.67	3.5	4.19
GGAATGAGGGCATTCGAGTTGATAGCATGGCGAT	0.662	1.15	1.22	3.43	0.995	3.3	0.191	3.8
TATGCAGGGTCAAAGGCCAGAGTACGAATGTCGA	3.43	5.45	4.89	2.39	6.81	3.45	0.361	2.66
GCTAGTTGGTCAGTAAACGGTCACACACCGGTCG	2.63	1.5	1.33	-0.0327	0.347	0.155	-0.176	-0.361
TGTCATAGTTCAAAGGTAACGTAAGTATCCACAC	2.51	4.15	3.54	2.09	5.18	2.6	0.118	1.23
CGTCCCAGGTCAAGGTCAGTGAAAGAGACTCGAA	4.62	5.74	6.29	2.55	5.19	4.18	3.61	2.6
ACTATTAGTTGAGACGAGGGCAACCGGTAGGTTG	1.42	0.949	0.676	0.457	0.675	2.69	0.339	1.07
GATACAGGGTAAAGGCCAGAGTACGCGTATTGAT	0.909	0.831	0.93	-0.389	0.877	0.316	-0.482	-0.0194
ACAGACAGGTGATGAAGGCAACTCAGGCTATCAT	-0.412	0.106	0.345	-0.405	0.152	0.815	-0.588	-0.37
CCTTACGAGTCACGAGGTTATAGCACGACGAGCG	1.11	1.27	1.04	0.554	1.8	1.9	1.19	1.26
TAGCCTAGGTCAGATCGGGCCAATATACGCTATA	2.28	2.9	3.4	-0.355	1.51	4.32	0.165	-0.261
TCTAGTTGGTCACCGAGGTCACACACGACGGGTA	4.5	4.8	4.64	1.4	5.06	4.2	4.2	3.89
GCGACTGGGGCATCAGCAGGTTACCGTAACTTAA	1.14	0.702	0.193	-0.433	0.309	1.03	-0.152	-0.576
CCTCACGGGTCACTGACAGGTTATAGCATTTGGA	3.33	5.64	4.5	1.81	4.65	2.77	0.669	1.02
CGTCCAAGGTCATAGTAGGTCAGTGAAGACAGAT	4.63	6.11	6.44	4.14	6.11	4.94	2.97	3.93
ACTATTAGTTGACTTAGGTCAACCGATACGACGC	3.31	2.8	2.9	1.07	2.17	3.47	2.98	1.41
CCTCGGAGTACAGAAGGTCAGAGCTGTCCGCTTT	3.15	2.77	2.95	0.9	2.37	2.3	0.111	0.59
GCAAATAGGTAATACAAGGTGAAAGTCCGATTGT	0.898	0.546	0.597	0.463	0.951	4.22	0.778	-0.442
CATACAGGGTCAGCTAGGCCAGAGTCGGGACGGC	3.18	4.42	4.67	2.13	4.21	3.08	0.802	1.31
ACTATTAGTTGACATAGGGCAACCGATACGACGC	1.24	0.928	1.29	0.826	0.903	1.25	0.125	0.399
TCTGCTAGGTCAACGATGTTCAGCTAATCTGCTA	2.97	3.73	4.24	1.03	2.47	2.73	0.88	-0.288
GATACAGGGTCAGCTAGTGGCCAGAGTATGGAAA	2.79	4.73	4.32	1.25	3.81	2.46	0.162	0.556
ATATCTAGGTTACATCCGGGTCATTCAGGCTATG	3.15	3.37	2.49	1.4	2.78	3.94	3.37	3.63
TCCGCTAGGTCAACGATGGTCAGCTAATCTGCTA	3.45	3.93	4.83	1.1	2.23	3.06	1.03	-0.0724
TCTGCTAGGTCAACGATAGTCAGCTAATCTGCTA	2.84	3.9	4.6	0.919	2.63	2.67	0.277	-0.234
TCGGGTAGGTTAGGGGCATTCAGAATGGCGTCGA	1.88	1.07	1	0.943	1.02	2.44	1.61	1.79
ACTAGCAGGCCAAGGGTCACTCCAGATTAGTCCG	3.65	3.77	3.48	0.274	3.74	2.55	0.269	1

Source: the supplement of paper PMC6555819
